# Source: PubChem (National Center for Advancing Translational Sciences (NCATS))
# CBFb-RUNX1 inh = CBF-beta/RUNX1 interaction disruption. Q01196+Q13951. AlphaScreen CBFb-His/RUNX1-biotin binding, biochemical. Potency, µM (top dose mostly 59.8 µM), without a hit: at the top dose activity, negative = inhibition, most hits filed as inhibitors. 230,000 tested, under 10 active; further: % of control where 0% means no effect
# Target sequence (Q01196 whole entry, looked up): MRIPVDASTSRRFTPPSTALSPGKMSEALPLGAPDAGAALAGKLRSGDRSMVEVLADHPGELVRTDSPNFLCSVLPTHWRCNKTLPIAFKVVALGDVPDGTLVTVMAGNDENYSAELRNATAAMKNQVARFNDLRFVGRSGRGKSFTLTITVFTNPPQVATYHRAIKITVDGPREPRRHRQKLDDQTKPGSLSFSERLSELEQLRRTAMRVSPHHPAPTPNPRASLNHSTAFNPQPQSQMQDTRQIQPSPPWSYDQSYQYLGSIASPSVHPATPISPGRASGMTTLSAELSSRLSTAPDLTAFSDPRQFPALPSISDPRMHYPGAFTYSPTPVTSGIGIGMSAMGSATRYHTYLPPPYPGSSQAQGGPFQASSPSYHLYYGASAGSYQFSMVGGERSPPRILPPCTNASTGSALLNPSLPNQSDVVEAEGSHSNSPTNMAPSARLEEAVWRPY
# Target sequence (Q13951 whole entry, looked up): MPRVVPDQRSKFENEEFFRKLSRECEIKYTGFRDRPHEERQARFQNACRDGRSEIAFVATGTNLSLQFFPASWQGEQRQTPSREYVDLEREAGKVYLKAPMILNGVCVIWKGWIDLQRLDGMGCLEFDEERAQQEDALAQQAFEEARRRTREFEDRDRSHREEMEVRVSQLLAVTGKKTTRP
#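 AlphaScreen binding: CBFb-His and RUNX1-biotin (30 nM each) preincubated 20 min, compound added for 15 min, then nickel and streptavidin beads for 90 min, all at room temperature. Disruption of the interaction by any mechanism counts as activity.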
# HTT cytoprotect = protects HTT-Q103 PC12 cells, measured by ATP. PC12 HTT-Q103 induced, cytoprotection, ATP luminescence, 40 h. Potency, µM (doses to about 56.4 µM), for inactives: cytoprotection (ATP increase), most hits filed as activators. 230,000 compounds, 0.14% hits; further: potency means the concentration at half of the fitted maximal effect; % of control where 0% means no effect; nearly all actives have a fitted effect of over 45% in size
#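 Rat PC12, Q103 Htt exon1-GFP fusion, ecdysone promoter; tebufenozide inducer 100 nM final; compound titration; qHTS, 1500 cells/well; ATPlite luminescent read.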
# HPGD block = inhibitors of human 15-hydroxyprostaglandin dehydrogenase (HPGD) | P15428 | purified HPGD, NADH fluorescence kinetic, PGE2 substrate | Potency, µM, for inactives: top-dose activity change, negative = inhibition, most hits filed as inhibitors | 150,000 compounds, 4.3% hits | AID 894; active means well fitted inhibition curve with a large enough effect, not every such curve was filed as active; inconclusive means small, poorly fitted or top-dose-only effect, or another doubt; inactive means no such curve, though single readings can be large or run the other way; further: potency means the concentration at half of the fitted maximal effect; on the % scale 0 is the no-effect control and ±100 the full control effect
#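 NADH formation kinetics: reaction with 30 uM PGE2 and 1 mM NAD+ (final), 20 nM enzyme, Tris-HCl pH 8 with Tween 20, after 15 min compound preincubation at room temperature. Fluorescence change, last versus first of five reads.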
# HTT aggregate = reduces HttQ103-GFP aggregates in PC12 cells | PC12 HttQ103-GFP aggregates, Acumen cytometry, 40 h | Potency, µM (doses to about 46.1 µM), for the others: top-dose activity change, negative = inhibition, hits mostly inhibitors | 220,000 compounds, 1.1% hits; further: potency means the concentration at half of the fitted maximal effect; on the % scale 0 is the no-effect control and ±100 the full control effect; nearly all actives have a fitted effect of over 60% in size
#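 Using laser scanning cytometry, GFP-positive aggregates were counted after lysis of PC12 cells induced with 100 nM tebufenozide to express HTT exon 1 Q103–GFP. Compounds were tested in titration.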
# KDM4E inh = JMJD2E (human) inhibition | 230,000 compounds, 1.6% hits | JMJD2E catalytic domain, FDH-coupled NADH fluorescence (FDH is formaldehyde dehydrogenase) | B2RXH2 | Potency, µM (series often up to 57.1 µM), for inactives: top-dose activity change, negative = inhibition, usual class: inhibitors; active means well fitted inhibition curve with a large enough effect, not every such curve was filed as active; inconclusive means small, poorly fitted or top-dose-only effect, or another doubt; inactive means no such curve, though single readings can be large or run the other way;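 further: potency means the concentration at half of the fitted maximal effect; 0% = wells with enzyme and -100% = buffer wells without enzyme; nearly all actives have a fitted effect of over 50% in size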
# ALDH1A1 block = inhibitors of human aldehyde dehydrogenase 1A1 | Potency, µM (titrated, usually from 75.3 µM), for inactives: at the top dose activity, negative = inhibition, usual class: inhibitors | Purified ALDH1A1, NADH fluorescence, propionaldehyde substrate | 220,000 compounds, 7.3% hits | AID 1030 | P00352; active means well fitted inhibition curve with a large enough effect, not every such curve was filed as active; inconclusive means small, poorly fitted or top-dose-only effect, or another doubt; inactive means no such curve, though single readings can be large or run the other way;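 further: potency means the concentration at half of the fitted maximal effect; plate controls were no enzyme wells and a reference inhibitor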
# The depositor's hits bear a star; ? = inconclusive; . = not tested or not shown; ! = not active in a repeat; [ ] = dose if it differs, or a comment. This is a sample that favours compounds with a hit; in the whole collection about 9.8% have one here. Unless noted, the call rests on the fitted dose curve; in most records, active means well fitted curve in the direction sought with a large enough effect; inconclusive means small, poorly fitted or top-dose-only effect, or another doubt; inactive means no such curve, though single readings can be large; an effect the other way counts as inactive or inconclusive.
SMILES,CBFb-RUNX1 inh,HTT cytoprotect,HPGD block,HTT aggregate,KDM4E inh,ALDH1A1 block
COc1ccc2ccc3c(c2c1)N=CC1(O3)N(C)c2ccccc2C1(C)C (stereo not given),-24%,29%[10 µM],?,?,14µM*,13µM*
O=C(COC(=O)c1ccc(Br)o1)Nc1nc2c(F)c(F)c(F)cc2s1,-16%,-1%[10 µM],.,9%[9.22 µM],7%,22µM*
Cc1ccc(C(=O)COC(=O)c2ccc(O)cc2)cc1,8%,-26%,.,28%,7%,?
Cc1c(O)ccc(C(=O)COc2ccc(F)cc2)c1O,15%,-25%,.,?,-10%,18µM*
COc1cc2ncnc(NCc3ccco3)c2cc1OC,5%,-5%,.,-18%[9.22 µM],-3%,6%
CCCOC(=O)c1ccc(NC(=O)CCOc2ccccc2)cc1,8%,-28%,-18%,-3%,-3%,14µM*
CC(C)[C@H](NS(=O)(=O)c1cccc(Cl)c1)C(=O)OCC(=O)N1CCN(c2ccccc2)CC1,-12%,-6%[10 µM],-9%,9%,5%,2.5µM*
CCOC(=O)c1cc(-c2cccc([N+](=O)[O-])c2)nc2[nH]c(=O)[nH]c(=O)c12,18%,?,.,4%,-19%,14µM*
CCOc1ccc(C(=O)NC(=S)NC2CCCC2)cc1[N+](=O)[O-],-22%,-12%[10 µM],-11%,7%,0%,13µM*
CCC(=O)Nc1cc(Cl)ccc1N1CCN(C(=O)CC)CC1,-6%,8%[0.074 µM],-5%,-24%,0%,-2%
COCCn1c(C)cc(C(=O)CSc2nnc(-c3cccnc3)n2-c2ccccc2F)c1C,-12%,0%,-5%,-8%,1%,1%
CCOC(=O)C1=C(c2ccccc2)N=c2s/c(=C\c3cccc(O)c3)c(=O)n2C1c1cccs1 (stereo not given),-21%,-37%,-9%,-5%,-27%,-4%
CCOC(=O)N1CCN(C(=O)CSc2nnc(COc3ccc(Cl)cc3)o2)CC1,10%,-10%[10 µM],-9%,-31%,-5%,3%
COc1ccc2[nH]cc(C=O)c2c1,-16%,-4%,-27%,3%,5%,?
CCCCN1CCC[C@@H]1CNC(=O)c1cc(C#N)c2ccccc2c1OC,27%[21.7 µM],19%,-21%,.,?,?
COc1ccc(O)c(C(=O)c2cnn(C(=O)c3cc(C)oc3C)c2)c1,5%,-12%,-15%,-4%,26%,3.5µM*
O=C(NC1CCCc2ccccc21)C1CCN(S(=O)(=O)c2cccc3nonc23)CC1 (stereo not given),-1%,-3%,-2%,13%[9.22 µM],-1%,32µM*
OCc1ccccc1O[C@H]1OC(CO)C(O)C(O)C1O (stereo not given in full),19%,.,5%,.,2%,2%
O=S(=O)(c1ccccc1)N1CCN(C(=S)NCc2ccccc2)CC1,15%,5%[10 µM],.,0%,10%,?
CC1=C(C(=O)OCC2CCCO2)C(c2ccsc2)C2=C(CCCC2=O)N1 (stereo not given),3%,-28%,.,-8%,?,?
Clc1cc(Cl)c(OCC#CI)cc1Cl,.,-97%,.,-92%,.,.
CC(C)C(=O)NC(=S)Nc1sc2c(c1C(N)=O)CCCC2,1%,.,14µM*,-8%,-4%,7.1µM*
Cc1nn(C(=O)c2c(-c3ccccc3)noc2C)c(C)c1N=Nc1cc(C(F)(F)F)cc(C(F)(F)F)c1,19%,14%[10 µM],.,11%[9.22 µM],-1%,.
COCC(COCCCNC(=O)Nc1ccc(Br)cc1)OC (stereo not given),3%,-1%,-8%,10%,-4%,?
CC(C)n1nc(C(=O)Nc2cccc(S(=O)(=O)NCc3ccco3)c2)c2ccccc2c1=O,2%,-12%[10 µM],.,-41%[9.22 µM],?,.
SMILES,CBFb-RUNX1 inh,HTT cytoprotect,HPGD block,HTT aggregate,KDM4E inh,ALDH1A1 block
COc1cccc(CNC(=O)CCC2CCCN(C(=O)c3cccc4c(C)c(C)[nH]c34)C2)c1 (stereo not given),3%,5%,.,-1%,-30%,28µM*
NCC12CC3CC(C1)CC(c1ccc(Cl)cc1)(C3)C2,5%,-7%,.,?,3%,7%
CC1Cc2ccccc2N1C(=O)CSc1nnnn1C1CCCC1 (stereo not given),3%,15%,-18%,6%,-1%,2.5µM*
CC(C)c1ccc(N2C(=O)CC(NNC(=O)c3ccccc3Cl)C2=O)cc1 (stereo not given),0%,-19%[10 µM],.,-33%[9.22 µM],-3%,.
O=C(CNCCC1=CCCCC1)Nc1ccccc1N1CCCCC1,5%,11%[1.9 µM],?,23%,10%,9.5µM*
COCCn1c(SCC(=O)N2CCCc3ccccc32)nc2c(c1=O)SC(C)C2 (stereo not given),-5%,-1%[10 µM],-19%,?,0%,20µM*
O=C(COc1ccc(S(=O)(=O)N2CCCC2)cc1)NCC1CCCO1 (stereo not given),5%,8%[10 µM],.,-12%[9.22 µM],4%,-4%
COc1ccccc1NC(=O)CN1CCN(c2ccccn2)CC1,7%,18%[10 µM],-16%,-5%,-8%,?
Cc1cccc(C2CN(C)CCc3c2cc(O)c(O)c3Cl)c1 (stereo not given),1%,.,-6%,.,13µM*,11%
CN(C)c1ccc(-c2cc(Nc3ccc(F)cc3)ncn2)cc1,.,-245%,.,.,.,?
CN1CCN(CCC(=O)N/N=C/c2cc([N+](=O)[O-])ccc2O)CC1,2%,.,-19%,?,0.89µM*,-7%
OC(CCN1CCOCC1)(c1ccc(Cl)cc1)C1CCCCC1 (stereo not given),8%,5%[10 µM],3%,-8%,9%,7.1µM*
C#CC[N+]1(CC#Cc2ccccc2)CCCCC1,-3%,-17%,.,-5%,0%,-3%
COc1ccccc1CNc1cc(-c2c(C)noc2C)ncn1,.,-10%,.,.,.,8%
CCN1CCN(C(=S)NCC2CCCO2)CC1 (stereo not given),6%,-27%,.,0%,?,0.5µM*
Nc1nc(C23CC4CC(CC(C4)C2)C3)[nH]c(=O)n1,4%,8%[10 µM],.,-6%[9.22 µM],3%,.
O=C(Nc1ccc2c(c1)nc1n2CCSC1)c1ccccc1,-10%,-167%[0.074 µM],-7%,-15%,-10%,22µM*
Cc1cc(O)c(C(C)C)cc1N=Cc1cc([N+](=O)[O-])ccc1O,9%,2%[10 µM],.,19%[9.22 µM],14%,-11%
COc1ccc(N(C)S(=O)(=O)c2ccc(Cl)c(C(=O)NCCc3ccc(Cl)cc3)c2)cc1,11%,1%[10 µM],.,?,7%,-9%
COc1cc(/C=C2\NC(=S)N(C)C2=O)ccc1O,6%,-6%,.,24%,5%,?
COc1cc(NC(=O)CSc2cc(C)c3cc(C)cc(C)c3n2)c(C(=O)O)cc1OC,-5%,15%[10 µM],.,-9%[9.22 µM],0%,.
COc1ccc(OCCC(=O)Nc2cc(C)on2)cc1,0%,12%,-4%,-15%,-3%,22µM*
O=Cc1ccc(C(=O)O)cc1,26%[21.7 µM],-16%,-10%,.,.,22µM*
